Screens: PubChem, several laboratories
Sampled rows, rich in hits. Any-hit rate of the full collection: about 2.5%.
rCAG RNA binder – r(CAG) repeat RNA binding. TO-PRO-1 dye displacement fluorescence. inhibition, % at 3 µM. 370,000 tested, 1.3% active. AID 651821;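 active means inhibition above the plate cutoff, the mean of all test compounds on that plate plus 3 SD, cut at about 35% in these data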;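 further: 0% = DMSO alone and 100% = 100 µM mitoxantrone as full dye displacement; higher means more dye released from RNA so lower well fluorescence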
Granule exo inh – lytic granule exocytosis inhibition. TALL-104 LAMP-1 surface exposure, flow cytometry; cells stimulated with thapsigargin and PMA. inhibition, % at 10 µM. 360,000 tested, 0.66% active. AID 651702;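 active means inhibition above about 55%, limit read from the data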
PG9 binder – small molecules binding HIV-1 gp120 antibody PG9; inhibition, % at 6.7 µM; TR-FRET gp120-PG9 antibody binding; 360,000 tested, 0.43% active; AID 624416; in the data active means inhibition above about 8.5%
ABCB6 inh 2 – blocks the human ABCB6 transporter; Q9NP58; K562-ABCB6 porphyrin accumulation, flow cytometry, 1 h; stronger effect = lower value; fluorescence ratio to DMSO, % at 10 µM; 360,000 tested, 0.19% active;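 active means fluorescence ratio to DMSO below 75%, the collection mean minus 3 SD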;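 further: signal is porphyrin accumulated inside mitochondria; 100% equals median channel fluorescence of DMSO control wells; lower ratio means ABCB6 inhibition with less porphyrin fluorescence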
Target sequence (Q9NP58 whole entry, looked up): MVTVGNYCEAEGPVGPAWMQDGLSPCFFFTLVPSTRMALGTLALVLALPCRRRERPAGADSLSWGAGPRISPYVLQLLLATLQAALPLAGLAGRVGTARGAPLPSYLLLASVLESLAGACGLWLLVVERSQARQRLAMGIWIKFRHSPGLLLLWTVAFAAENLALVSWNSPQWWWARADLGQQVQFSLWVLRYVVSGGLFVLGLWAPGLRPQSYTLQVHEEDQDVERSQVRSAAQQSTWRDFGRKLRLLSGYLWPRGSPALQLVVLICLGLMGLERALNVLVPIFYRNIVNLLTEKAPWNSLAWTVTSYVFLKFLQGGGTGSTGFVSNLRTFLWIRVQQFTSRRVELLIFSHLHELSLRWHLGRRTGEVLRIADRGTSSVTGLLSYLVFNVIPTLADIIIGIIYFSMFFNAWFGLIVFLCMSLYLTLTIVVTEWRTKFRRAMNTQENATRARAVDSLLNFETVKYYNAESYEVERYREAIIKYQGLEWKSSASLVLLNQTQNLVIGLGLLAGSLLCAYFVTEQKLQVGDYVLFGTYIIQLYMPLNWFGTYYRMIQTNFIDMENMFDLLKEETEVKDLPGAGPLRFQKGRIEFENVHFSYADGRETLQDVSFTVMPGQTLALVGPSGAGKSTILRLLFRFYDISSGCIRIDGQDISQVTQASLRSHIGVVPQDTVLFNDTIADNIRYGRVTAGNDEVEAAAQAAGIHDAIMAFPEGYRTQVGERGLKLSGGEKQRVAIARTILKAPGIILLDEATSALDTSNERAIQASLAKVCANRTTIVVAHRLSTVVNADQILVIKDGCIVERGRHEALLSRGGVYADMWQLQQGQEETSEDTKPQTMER
rCAG bind conf – r(CAG) RNA repeat binding, confirmation; TO-PRO-1 dye displacement fluorescence; inhibition, % at 3 µM; shares compounds with rCAG RNA binder; AID 652065; 4,300 tested, 70% active;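 active means inhibition above a per-plate cutoff, the mean inhibition of sample wells plus 3 SD, cut at about 35% in these data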;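 further: loss of TO-PRO-1 fluorescence as compound displaces dye from 1x1 AA loop RNA; 0% = DMSO only wells and 100% = 100 µM mitoxantrone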
dCAG dye counter – counter-screen for rCAG RNA binders: DNA CAG dye complex inhibitors | shares compounds with rCAG RNA binder | d(CAG) DNA oligo TO-PRO-1 dye displacement, fluorescence | inhibition, % at 3 µM | 4,300 tested, 94% active;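 active means inhibition above its plate's cutoff, the mean test-well inhibition plus 3 SD, cut at about 4.8% in these data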;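 further: 0% = DNA dye mix with DMSO and 100% = 100 µM mitoxantrone; hits displace the dye from DNA and so lower well fluorescence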
dCAG dye DR – disrupts DNA CAG TO-PRO-1 complex in dose response. shares compounds with rCAG RNA binder. DNA CAG/GTC duplex TO-PRO-1 dye displacement fluorescence. IC50, µM. 250 tested, 20% active; in the data active means IC50 below about 10 µM
* marks the source's active call; other numbers are inactive results; · = no result given.

SMILES | rCAG RNA binder | Granule exo inh | PG9 binder | ABCB6 inh 2 | rCAG bind conf | dCAG dye counter | others
Cc1ccc(N=Nc2c(O)[nH]c(=O)[nH]c2=O)cc1S(=O)(=O)Nc1ccc(Br)cc1 | 36* | 0 | -1 | 104 | 32 | 11*
CCc1ccc([C@@H]2CC=C(C(=O)O)[C@H](c3ccc(Cl)cc3)N2S(=O)(=O)c2ccc(C)cc2)cc1 | 83* | 3 | 0 | 100 | 85* | 54*
O=C(OC12CCCN(C1)/C(=C/c1ccc(Cl)cc1)C2)C1CCCC1 (stereo unspecified) | 3 | · | · | · | · | ·
O=C(O)c1ccc(N/N=C/C2=C(N3CCOCC3)C(=C\c3ccccc3)/CC2)cc1 | 72* | 3 | -3 | 106 | 75* | 36*
Cc1ccc(S(=O)(=O)N/N=C\c2ccc(Cl)c([N+](=O)[O-])c2)cc1 | 13 | -4 | 0 | 86 | · | ·
CCOC(=O)C1(C(=O)OCC)N=C(c2ccccc2)C=C1c1ccccc1 | 4 | · | -1 | · | · | ·
CCCC[C@@H]1C=C(C(=O)O)[C@H](c2ccc(CC)cc2)N1S(=O)(=O)c1ccc(C)cc1 | 66* | 0 | 0 | 96 | 49* | 15*
Cc1ccc(-c2cc(C(F)(F)F)c(C#N)c(SCC(=O)O)n2)cc1 | 48* | -1 | -3 | 102 | 24 | 5.0*
O=C(O)COc1ccc(/C=C/c2nc(-c3ccccc3O)n[nH]2)cc1 | 22 | 8 | -2 | 103 | · | ·
COc1ccc(CCNC(=O)C(=O)N/N=C/c2cccs2)cc1OC | -2 | -1 | -2 | 88 | · | ·
O=C(C1CCN(S(=O)(=O)c2ccc(Cl)cc2)CC1)N1CCC1 | -2 | -10 | 2 | 99 | · | ·
Nc1c(C=C2C=CC(=O)C=C2)c(=O)nc2sc(CC(=O)N3CCCCC3)nn12 | 20 | 0 | -3 | 103 | · | ·
O=C(Cn1cc(COc2ccc(C(=O)c3ccccc3)cc2)nn1)c1ccc(O)cc1 | 14 | -4 | -1 | 98 | · | ·
CCO/C(=C/c1sc2ccc(OC)cc2[n+]1CCCS(=O)(=O)[O-])CC | 16 | -1 | -2 | 98 | · | ·
CC(C)c1cc(C(=O)O)c2ccccc2n1 | 40* | -5 | 3 | 90 | -1 | -1
COc1cc(NC(=O)Nc2nc(C(N)CCc3ccccc3)cs2)cc(OC)c1OC (stereo unspecified) | 35* | 1 | 1 | 108 | 30 | 2
Cc1cc(F)ccc1S(=O)(=O)Nc1ncnc2sc3c(c12)CCC3 | 33 | -5 | 1 | 102 | · | ·
CCC(=O)NC(=S)Nc1ccc(-c2nc3ccc(C)cc3s2)cc1 | -1 | 6 | -1 | 104 | · | ·
C#CCOCCOCCOCCNc1nc(N2CCOCC2)nc(N2CCN(C(=O)CCCCCCCCCCNC(=O)[C@@H](CCSC)n3cc(CCO)nn3)CC2)n1 | -2 | -13 | 0 | 88 | · | ·
COc1ccc(C(C(=O)Nc2c(C)cccc2C)n2c(=O)c(-c3ccco3)nc3ccccc32)cc1 (stereo unspecified) | 38* | -1 | -2 | · | 15 | 10*
O=C(Nc1cccc(S(=O)(=O)NC2=NCCC2)c1)c1cc(-c2ccco2)nc2ccccc12 | 41* | -6 | 0 | 103 | 43* | 25*
COc1ccc(N(Cc2ccccc2)S(=O)(=O)c2cc(C(=O)O)ccc2Cl)cc1 | 53* | 0 | 0 | 97 | 42* | 8.9*
CC1(C(=O)NS(=O)(=O)Cc2ccccc2C(F)(F)F)CCN1C(=O)Cc1ccccc1 (stereo unspecified) | 14 | 2 | 0 | 98 | · | ·
O=C(O)C(c1ccccc1)C(O)c1ccc2c(c1)OCO2 (stereo unspecified) | 3 | -4 | 0 | 96 | · | ·
Cc1nc(NC(=O)CSC2=NCCS2)sc1C(=O)N(C)C | 2 | 0 | 0 | 96 | · | ·
SMILES | rCAG RNA binder | Granule exo inh | PG9 binder | ABCB6 inh 2 | rCAG bind conf | dCAG dye counter | others
Cc1ncc(CO)c2c1Oc1nc(-c3ccccc3)nc(SCC(=O)Nc3cccc(O)c3)c1C2 | 58* | 44 | -1 | 94 | 30 | 17*
Cc1cc(C)c2sc(NNC(=O)c3ccc(S(=O)(=O)N4CCc5ccccc5C4)cc3)nc2c1 | 48* | 0 | 1 | 100 | 59* | 29*
Cc1sc2nc(SCC(=O)c3ccc(O)c(O)c3)n(C)c(=O)c2c1C | 49* | · | · | · | 50* | 25*
Cc1ccc(C(=O)Nc2nc(-c3ccco3)c(-c3ccco3)s2)o1 | 73* | 44 | -11 | 102 | 18 | 8.1*
CC[C@@H](C)[C@H](NC(=O)Cc1c(C)c2cc3c(C)c(C)oc3c(C)c2oc1=O)C(=O)O | 37* | -16 | 3 | 93 | 34 | 7.1*
CC(C)NC(=O)C1C(c2ccc(C(F)(F)F)cc2)=Nc2ccccc2N1C(=O)c1cc2ccccc2[nH]1 (stereo unspecified) | 17 | -20 | 0 | · | · | ·
